Out of some 310,000 compounds screened, about 14,000 (4.5%) showed an effect of 50% or more. The effect is printed as a negative number. The list comes from a sample in which strong results are over-represented; it also holds similar structures and randomly drawn compounds.
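Also: peak tail current of the secondary pulse compared with the same well before compound.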

In this assay the target is human ether-à-go-go-related gene (hERG) potassium channel (human, UniProt Q12809). The assay is described as follows: primary screen, population patch clamp on CHO cells stably expressing hERG; higher = less effect of the substance.
Sequence of human ether-à-go-go-related gene (hERG) potassium channel (Q12809 whole entry, looked up): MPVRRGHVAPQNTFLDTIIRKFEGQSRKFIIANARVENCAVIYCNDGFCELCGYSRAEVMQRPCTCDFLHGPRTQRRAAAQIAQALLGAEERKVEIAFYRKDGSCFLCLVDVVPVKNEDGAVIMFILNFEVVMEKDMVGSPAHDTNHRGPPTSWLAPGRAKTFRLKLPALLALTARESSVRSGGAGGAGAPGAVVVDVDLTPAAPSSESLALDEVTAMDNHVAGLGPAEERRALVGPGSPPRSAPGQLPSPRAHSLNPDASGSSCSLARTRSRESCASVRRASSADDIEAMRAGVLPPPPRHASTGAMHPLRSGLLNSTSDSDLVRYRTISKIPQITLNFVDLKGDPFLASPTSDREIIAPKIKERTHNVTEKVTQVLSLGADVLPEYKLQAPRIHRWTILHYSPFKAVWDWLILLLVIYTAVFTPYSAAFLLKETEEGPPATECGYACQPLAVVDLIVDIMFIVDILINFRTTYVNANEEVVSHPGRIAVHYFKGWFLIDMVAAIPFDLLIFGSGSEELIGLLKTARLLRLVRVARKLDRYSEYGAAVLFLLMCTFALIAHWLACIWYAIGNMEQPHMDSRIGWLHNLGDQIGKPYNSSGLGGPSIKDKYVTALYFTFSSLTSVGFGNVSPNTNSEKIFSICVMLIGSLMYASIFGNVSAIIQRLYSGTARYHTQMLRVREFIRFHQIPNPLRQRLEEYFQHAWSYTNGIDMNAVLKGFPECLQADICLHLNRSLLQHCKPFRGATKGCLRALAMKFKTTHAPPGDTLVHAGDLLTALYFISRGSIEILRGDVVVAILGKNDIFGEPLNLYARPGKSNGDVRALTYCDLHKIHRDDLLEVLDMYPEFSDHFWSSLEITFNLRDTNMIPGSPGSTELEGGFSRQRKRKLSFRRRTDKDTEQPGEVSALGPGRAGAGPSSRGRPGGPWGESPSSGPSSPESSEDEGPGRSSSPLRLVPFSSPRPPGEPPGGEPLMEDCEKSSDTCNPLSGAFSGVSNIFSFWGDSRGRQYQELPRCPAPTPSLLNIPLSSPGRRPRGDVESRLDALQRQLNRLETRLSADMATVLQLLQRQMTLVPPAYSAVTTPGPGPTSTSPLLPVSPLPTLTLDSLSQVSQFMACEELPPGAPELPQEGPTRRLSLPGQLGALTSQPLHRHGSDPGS
For the compound `COc1ccccc1NC(=O)c1ccc(NC(=O)CN2CCN(C(=O)c3ccco3)CC2)cc1`, the “hERG current change (%, negative = inhibition) at 10uM” value was -72.9%.
In the case of `O=C(C[n+]1ccc(C(=O)N/N=C/c2ccc(O)cc2)cc1)c1ccccc1.[Br-]` it was -6.07%; in that of `O=C(Cc1ccc(S(=O)(=O)N2CCOCC2)s1)NCCC(c1ccccc1)c1ccccc1`, -54.8%; in that of `CCN(CC)S(=O)(=O)c1ccc(Cl)c(C(=O)NC2CCN(Cc3ccccc3)CC2)c1.Cl`, -28.8%.
In the case of `CC(=O)Nc1ccc(Nc2cc(C)c3ccccc3n2)cc1` it was -27.4%; in that of `CC(C)(C)NS(=O)(=O)c1cc(C(=O)Nc2sccc2C#N)ccc1Cl`, 4.98%.
On to `CCCCN1CCc2c(c3ccccc3n2Cc2ccccc2)C1`, for which the “hERG current change (%, negative = inhibition) at 10uM” value was -72.9%.
In the case of `COc1ccccc1NS(=O)(=O)c1ccc(NC(=O)c2nc3nc(C)cc(C(F)F)n3n2)cc1` it was -13.8%.
In the case of `CCOc1cc2[nH]c(=S)n(C3CCN(Cc4ccccc4)CC3)c(=O)c2cc1OCC`, the “hERG current change (%, negative = inhibition) at 10uM” value is 17.6%.
With `O=C(Nc1ccccc1-c1ccccc1)NC1CC2CCCC(C1)N2Cc1ccc(F)cc1` (stereo not shown) the figure was -66.4%; with `Cc1ccc(C(CC(=O)N2CCNCC2)c2ccccc2)c(O)c1C` (stereo not shown), -63.8%.
In the case of `CCc1ccc(NC(=O)C2CCC(CNC(=O)[C@@H]3Cc4ccccc4CN3)CC2)cc1` (stereo partly shown), the “hERG current change (%, negative = inhibition) at 10uM” value is 4.23%.
As to `Cc1cccc(N(CC(=O)N2CCCC2)S(=O)(=O)c2ccccc2)c1`, the “hERG current change (%, negative = inhibition) at 10uM” value is listed as -34.7%.
Turning to `Cc1cccc(N=C2NN=C(c3ccccc3F)CS2)c1C`, the “hERG current change (%, negative = inhibition) at 10uM” value was found to be 41.8%.
Take `O=C(Nc1ccc2nn(-c3ccccc3)nc2c1)c1ccc(Br)o1`: the “hERG current change (%, negative = inhibition) at 10uM” value is 7.88%.
With `COc1ccc(CCN2C(=O)CC(N3CCN(C/C=C/c4ccccc4)CC3)C2=O)cc1OC` (stereo not shown) the figure was -43.9%; with `Cc1cc(O)c(CN2CC=C(c3ccccc3)CC2)cc1C(C)C`, -14.1%.
On to `COc1cccc(-c2nn(-c3ccc(C)cc3)cc2C(=O)NCC2CCCO2)c1` (stereo not shown), for which the “hERG current change (%, negative = inhibition) at 10uM” value was -62.2%.
With `COc1ccc(C(=O)C2CCCN(Cc3ccc4nonc4c3)C2)cc1F` (stereo not shown) the figure was -41.1%.
In the case of `Cc1nc2ccccc2n1-c1nc(-c2ccco2)cc(C(F)(F)F)n1`, the “hERG current change (%, negative = inhibition) at 10uM” value stood at 5.46%.
In the case of `Cc1ccc(C(=O)N2N=C(c3ccccc3O)CC2c2ccccc2)cc1` (stereo not shown) it was 14.6%; in that of `COc1ccc(C(CCNCc2ccc(OC)c(OC)c2)c2ccc(F)cc2)cc1` (stereo not shown), -71.3%.
On to `CN1CCC(=O)N([C@H](COc2ccccc2)Cc2ccccc2)CC1`, for which the “hERG current change (%, negative = inhibition) at 10uM” value is on record as -28.5%.
As to `Cn1cccc1Cc1nnc(SCC(=O)NCC2CCCO2)n1CCc1ccccc1` (stereo not shown), the “hERG current change (%, negative = inhibition) at 10uM” value is recorded as -10.8%.
As for `COC(=O)C1=C[C@@H](C(=O)OC)[C@@H]2C3=C(C(=O)[C@]2(CC(C)C)NC(=O)c2ccccc2)[C@H](C)n2c(=O)n(-c4ccccc4)c(=O)n2[C@@H]3C1`, the “hERG current change (%, negative = inhibition) at 10uM” value is recorded as -8.87%.
For the compound `O=C(NC1CC2CCCC(C1)N2Cc1ccccc1)c1ccc([N+](=O)[O-])cc1` (stereo not shown), the “hERG current change (%, negative = inhibition) at 10uM” value is given as -81%.
As to `Cc1ccc(C)c(Cn2nnc3c(=O)[nH]c(C4CCCN(C(=O)c5cccs5)C4)nc32)c1` (stereo not shown), the “hERG current change (%, negative = inhibition) at 10uM” value was determined as 0.859%.
As to `COc1ccc(CC(=O)NCCS(=O)(=O)N2CCN(c3ccccc3)CC2)cc1`, the “hERG current change (%, negative = inhibition) at 10uM” value worked out at 12.7%.
With `O=C(Nc1ccc(F)c(F)c1)C1CCN(S(=O)(=O)c2cccs2)CC1`, the “hERG current change (%, negative = inhibition) at 10uM” value is recorded as -53.7%.
In the case of `O=C(C1CC(=O)N(c2ccccc2)C1)N1CCN(c2ccc(F)cc2)CC1` (stereo not shown) it was -56.7%.
Regarding `COc1ccc(-n2cccc2/C=C/[N+](=O)[O-])cc1`, the “hERG current change (%, negative = inhibition) at 10uM” value is -50.4%.
In the case of `Cc1ccc(NC(=O)CSCC(=O)N2CCN(c3cccc(C(F)(F)F)c3)CC2)cc1` it was -13%; in that of `O=C(C1CCC(Cn2c(=O)[nH]c3ccccc3c2=O)CC1)N1CCN(c2ccccc2)CC1` (stereo not shown), 6.47%.
With `C[n+]1c2n(c3ccccc31)N=C(c1ccc(Br)cc1)CS2.[Br-]`, the “hERG current change (%, negative = inhibition) at 10uM” value is listed as -69.5%.
In the case of `CCn1c(CS(=O)Cc2ccc(Cl)cc2Cl)nnc1SCc1c(Cl)cccc1Cl` (stereo not shown) it was -6.78%; in that of `O=C(NCCN1C(=O)S/C(=C\c2ccccc2)C1=O)C1CCN(S(=O)(=O)c2cccs2)CC1`, -23.8%.
With `CCc1ccc2nc(NC(=O)Cn3cnc4ccccc4c3=O)sc2c1` the figure was 9.75%; with `CC(NC(=O)/C=C/c1ccco1)c1nc2ccccc2n1Cc1c(Cl)cccc1Cl` (stereo not shown), -11%.
For `COc1ccc(C(CNC(=O)Nc2ccc(Cl)cc2)N2CCN(C)CC2)cc1` (stereo not shown), the “hERG current change (%, negative = inhibition) at 10uM” value is -24.5%.
For the compound `Cc1ccc(OCCN2CCCC2)cc1.O=C(O)C(=O)O`, the “hERG current change (%, negative = inhibition) at 10uM” value is -3.76%.
In the case of `C=CCSC1=C(C#N)C2(CCCCC2)C(C#N)C(=O)N1` (stereo not shown) it was -3.87%; in that of `CC(=O)Nc1ccc(S(=O)(=O)N(C)CC(=O)OCC(=O)Nc2ccc3c(c2)OCO3)cc1`, 9.31%; in that of `Cc1ccn(CCNC(=O)C2CCC(=O)N(Cc3ccc(Cl)cc3)C2)n1` (stereo not shown), -3.57%.
Turning to `CCN(CC)S(=O)(=O)c1ccc(OC)c(NC(=O)CCS(=O)(=O)Cc2ccccc2)c1`, the “hERG current change (%, negative = inhibition) at 10uM” value stood at -28%.
Turning to `Cn1c(SCc2nc(-c3ccccc3)no2)nnc1-c1cccs1`, the “hERG current change (%, negative = inhibition) at 10uM” value is -2.11%.
For the compound `COc1ccc(NC(=O)c2sccc2-n2cccc2)cc1`, the “hERG current change (%, negative = inhibition) at 10uM” value was 3.64%.
In the case of `COc1ccc(S(=O)(=O)N2CCN(c3ccccc3OC)CC2)cc1C(=O)N1CCCCC1` it was 7.51%; in that of `Cc1cc(C(=O)Nc2cc(C(F)(F)F)ccc2N2CCOCC2)no1`, 5.97%; in that of `COc1ccc(NC(=O)c2ccc3ccccc3c2)cc1`, 11%.
With `C/C(=N\NC(=S)Nc1cc(S(=O)(=O)N2CCOCC2)ccc1Cl)c1ccc(N2CCOCC2)cc1` the figure was 6.22%; with `COc1ccccc1CNS(=O)(=O)c1ccc(C)cc1`, 7.04%.
Consider `CCc1cc(C(=O)N2CCN(C(=O)c3ccco3)CC2)sc1C`, for which the “hERG current change (%, negative = inhibition) at 10uM” value was found to be 10.6%.
As for `COc1cccc(C(c2nnnn2Cc2ccccc2)N2CCN(C(=O)c3ccco3)CC2)c1OC` (stereo not shown), the “hERG current change (%, negative = inhibition) at 10uM” value turned out to be -30.2%.
Turning to `CCOc1ccc(N2CC(NC(=O)c3cccc4ccccc34)CC2=O)cc1` (stereo not shown), the “hERG current change (%, negative = inhibition) at 10uM” value is given as 3.75%.
In the case of `Cc1noc(C)c1S(=O)(=O)N1CCC(C(=O)N2CCN(c3ccc(Cl)cc3)CC2)CC1` it was -51.7%; in that of `COC(=O)COc1ccc(S(=O)(=O)Nc2ccc(NC(C)=O)cc2)cc1C`, 19.8%; in that of `COc1ccc(NC(=S)N2CCCN(Cc3cc(C)ccc3C)C2)cc1`, -12.7%.
Regarding `O=C(CC1SC(=Nc2ccc3c(c2)OCCO3)NC1=O)Nc1ccc(F)cc1F` (stereo not shown), the “hERG current change (%, negative = inhibition) at 10uM” value is recorded as 8.62%.
With `COc1ccc(-c2ccc(C#N)c(SCC(=O)OCc3ccccc3)n2)cc1OC`, the “hERG current change (%, negative = inhibition) at 10uM” value was -2.31%.
With `O=S1(=O)c2cccc3cccc(c23)N1Cc1nnc(-c2ccccc2Br)o1` the figure was -9.83%; with `Cc1ccc(S(=O)(=O)Nc2c(C)n(C)n(-c3ccccc3)c2=O)c(C)c1`, 9.47%.
`Cc1cc(C)n(C(=O)CCC2COc3ccccc3O2)n1` (stereo not shown): the “hERG current change (%, negative = inhibition) at 10uM” value is on record as -76.6%.
With `COCCCn1c(SCC(=O)Nc2cccc(C)n2)nnc1-c1ccco1` the figure was -69.3%; with `CC(C)Cc1ccc(C(C)C(=O)Nc2nccs2)cc1` (stereo not shown), -1.33%.
In the case of `O=c1[nH]c(SCc2ccccc2)nc2ccsc12` it was 5.3%; in that of `O=C(c1ccco1)N1CCN(c2nc(-c3ccc(F)cc3)cs2)CC1`, -34.9%.
With `O=C(CCC(=O)c1cccs1)OCC(=O)N1CCN(C(=O)c2ccco2)CC1` the figure was -2.34%.
`Cl.OC(COc1ccc(Cl)cc1)CN1C2=NCCCN2c2ccccc21` (stereo not shown): the “hERG current change (%, negative = inhibition) at 10uM” value is on record as -76.3%.
For `N#C/C(=C\c1ccco1)Sc1nc2ccccc2s1`, the “hERG current change (%, negative = inhibition) at 10uM” value was 0.525%.
With `O=C(c1ccc2c(c1)N(Cc1ccccc1)CCS2)N1CCOCC1` the figure was -29.7%.
On to `CC1(CCC#N)N=C(SCCC#N)N(c2ccccc2)C1=O` (stereo not shown), for which the “hERG current change (%, negative = inhibition) at 10uM” value is listed as 2.7%.
For `Cc1cc(=O)n(C)c(=O)n1CCCCCOc1cccc([N+](=O)[O-])c1`, the “hERG current change (%, negative = inhibition) at 10uM” value is -57.9%.
In the case of `O=C(Cn1cnc2c(nnn2Cc2ccccc2F)c1=O)N1CCN(c2ccccc2)CC1` it was -31.2%.
For the compound `O=C(NCc1ccc(F)cc1)c1ccccc1OCc1ccccc1`, the “hERG current change (%, negative = inhibition) at 10uM” value is -8.06%.
On to `Cc1cc(C(C)(C)C)c(OC(=O)[C@@H]2OC(c3ccccc3)=C[C@H]2c2ccccc2)c(C(C)(C)C)c1`, for which the “hERG current change (%, negative = inhibition) at 10uM” value was 7.58%.
As for `O=C(NCc1ccco1)/C(=C/c1cccnc1)NC(=O)c1cccc(Br)c1`, the “hERG current change (%, negative = inhibition) at 10uM” value is listed as -59.6%.
With `CCOc1cc(/C=N/Nc2nc(N3CCCC3)nc(N3CCCC3)n2)ccc1O` the figure was -61.4%.
In the case of `Cc1cc(C)nc(Sc2nc(C)nc3c2oc2ccccc23)n1` it was -1.57%; in that of `Cc1ccc(-c2nnc(SCC#CCOC(=O)c3cccs3)o2)cc1`, 14.3%.
For `CCC1Sc2ccccc2N(CC(=O)NC2CC2)C1=O` (stereo not shown), the “hERG current change (%, negative = inhibition) at 10uM” value is 7.59%.
With `COc1ccc(C(=O)N2CCN(C(=O)c3cc(OC)c(OC)c(OC)c3)CC2)cc1` the figure was -17.4%.
In the case of `Cc1cccc(NC(=O)CCN2C(=O)C3C4C=CC(C4)C3C2=O)n1` (stereo not shown) it was 5.71%.
With `CCCOC(=O)c1ccc(Nc2nc(C)cc(=O)[nH]2)cc1` the figure was 3.46%; with `CCC(C)N=CC1=C(O)C(C(=O)OC)C(C)(C)CC1=O` (stereo not shown), -5.35%; with `CC1CCN(CCCNC(=O)c2cc3c(s2)-c2ccccc2OC3)CC1`, -74.6%.
With `CN1CCN(c2nc3c(c(=O)n(C)c(=O)n3C)n2Cc2ccccc2F)CC1`, the “hERG current change (%, negative = inhibition) at 10uM” value is given as -4.91%.
With `CCOC(=O)N1CCN(S(=O)(=O)c2ccc(Cl)cc2)CC1` the figure was 0.615%.
Regarding `CCOC(=O)c1cc(-c2ccc(N3CCOCC3)cc2)nn1-c1ccccc1C(=O)O`, the “hERG current change (%, negative = inhibition) at 10uM” value is recorded as 5.59%.
With `O=C(NCCc1nc2ccccc2[nH]1)c1ccco1`, the “hERG current change (%, negative = inhibition) at 10uM” value is listed as 2.94%.
For the compound `COc1ccc([C@@H]2Sc3cc(OC)ccc3N(CCN(C(C)C)C(C)C)C(=O)[C@H]2OC(C)=O)cc1.Cl`, the “hERG current change (%, negative = inhibition) at 10uM” value is on record as -75%.
In the case of `CCOC(=O)/C(C#N)=C/c1ccc(N2CCN(C)CC2)cc1` it was -27.8%.

The values are drawn from paper PMC4336329 (PLoS ONE, 2015).
